The list is not random: actives were taken first. Their share in the collection is about 5%.
TbPYK inhibitor: blocks Trypanosoma brucei pyruvate kinase; Q57TT1; TbPYK enzyme, Kinase-Glo Plus ATP luminescence, 45 min; Potency, µM (titrated, usually from 76.8 µM), for the others: at the top dose activity, negative = inhibition, most hits filed as inhibitors; 410,000 tested, 0.12% active; further: potency means the concentration at half of the fitted maximal effect; nearly all actives have a fitted effect of over 50% in size
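Assay buffer: 50 mM TEA pH 7.2, 100 mM KCl, 10 mM MgCl2, 0.05% BSA, 0.01% Tween-20. Pyruvate kinase from T. brucei plus substrate met compound, then ADP (130 uM final). Luminescence was read post 45 min RT.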
VACV mCherry inh: vaccinia inhibition (mCherry reporter). Vaccinia virus mCherry reporter infection, fluorescence. Potency, µM (highest dose often 36.5 µM), for the others: at the top dose activity change, negative = inhibition, hits mostly inhibitors. 310,000 tested, 0.63% active; calls by dose curve; tested in A549 cells; further: potency means the concentration at half of the fitted maximal effect; nearly all actives have a fitted effect of over 35% in size
LmPK inh: LmPK (Leishmania mexicana) enzyme inhibition. 290,000 tested, 0.37% active. Q27686. Potency, µM (doses to about 57.5 µM), inactives show top-dose activity change, negative = inhibition, hits mostly inhibitors. purified LmPK, Kinase-Glo ATP luminescence, 1 h; further: potency means the concentration at half of the fitted maximal effect
Target sequence (Q27686 whole entry, looked up): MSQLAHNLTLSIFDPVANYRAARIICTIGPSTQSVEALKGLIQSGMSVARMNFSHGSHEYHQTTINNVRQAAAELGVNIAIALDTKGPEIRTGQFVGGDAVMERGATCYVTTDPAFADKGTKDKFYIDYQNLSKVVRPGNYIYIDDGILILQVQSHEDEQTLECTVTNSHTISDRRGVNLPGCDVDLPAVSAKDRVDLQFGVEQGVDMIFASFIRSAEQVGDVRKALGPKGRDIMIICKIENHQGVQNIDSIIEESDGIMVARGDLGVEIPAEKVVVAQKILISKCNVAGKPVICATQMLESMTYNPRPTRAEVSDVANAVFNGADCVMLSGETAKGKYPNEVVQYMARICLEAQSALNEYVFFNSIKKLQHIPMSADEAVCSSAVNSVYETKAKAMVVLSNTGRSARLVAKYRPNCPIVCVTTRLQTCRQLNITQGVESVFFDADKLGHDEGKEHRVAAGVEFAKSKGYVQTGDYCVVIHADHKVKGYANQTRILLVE
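ATP generated from ADP (0.1 mM) and PEP (0.5 mM) by 0.1 nM LmPK over 1 h at room temperature (pH 7.2 imidazole buffer) was detected by coupled luciferase luminescence. Values were normalized to uninhibited and no-enzyme wells.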
VACV Venus inh: vaccinia inhibition (Venus reporter); Vaccinia virus Venus reporter expression, fluorescence; Potency, µM (doses to about 36.5 µM), for inactives: top-dose activity change, negative = inhibition, hits mostly inhibitors; 330,000 tested, 0.46% active; AID 720580; calls by dose curve; tested in A549 cells; further: potency means the concentration at half of the fitted maximal effect; nearly all actives have a fitted effect of over 30% in size
HCMV antiviral: inhibitors of human cytomegalovirus; HFF cells, HCMV-luciferase reporter, 72 h; active compounds read low; activity change, negative = inhibition, % at 57.5 µM; 410,000 tested, 4.5% active; AID 1259415; in the data active means activity change below about -60%; inconclusive means no clear call, values can overlap the other calls; inactive means above about -39%
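Steps: HFFs plated, 16 h 37C; compounds added; HCMV-luciferase added to MOI 1 PFU/cell; 72 h 37C; OneGlo reagent, 5 min room temperature; luminescence read, normalized to controls.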
Active calls of the source: *; i = inactive; ? = inconclusive; · = no result shown; [ ] = another dose, or the depositor's remark. Unless noted, the call rests on the fitted dose curve; in most records, active means well fitted curve in the direction sought with a large enough effect; inconclusive means small, poorly fitted or top-dose-only effect, or another doubt; inactive means no such curve, though single readings can be large; an effect the other way counts as inactive or inconclusive. On the % scale 0 is the no-effect control and ±100 the full control effect.

SMILES	TbPYK inhibitor	VACV mCherry inh	LmPK inh	VACV Venus inh	HCMV antiviral
Cc1oc(-c2cc(F)ccc2F)nc1CN1CCN(c2ncnc3ccccc23)CC1	2%	-26%	4%	?	-63*
CCOC(=O)[C@]12Cc3ccccc3[C@H]1N(C)C(=O)c1cc(OC)ccc12	-6%	-5%	·	-15%	-97*
COc1cc(C(=O)NC(c2ccccc2Cl)c2cc(Cl)c3cccnc3c2O)cc(OC)c1OC (stereo not given)	-9%	11µM*	·	-21%	-79*
CC(CN1CCN(C)CC1)OC(=O)c1ccc(F)cc1 (stereo not given)	0%	i	3%	4%	-71*
Cc1ccccc1Oc1nc2ccccn2c(=O)c1/C=C(\C#N)c1nc2ccccc2[nH]1	1%	-7%	·	-1%	37
CC(C)C(NC(=O)c1ccccc1F)C(=O)NCC(c1ccco1)N1CCCCC1 (stereo not given)	2%	i	·	0%	-64*
COc1ccc(/C=N/Nc2cc(C)nc(-n3nc(C)cc3C)n2)cc1	-9%	?	0%	?	-99*
COc1ccc(C(=O)N(C)c2ccccc2C(=O)NCCc2ccccc2)cc1	-3%	-4%	8%	-10%	-97*
Cc1ccc(C(=O)C2C(=O)C3CCC2C3)cc1 (stereo not given)	·	·	·	·	-73*
O=C(CSc1nnc(COc2ccccc2)n1Cc1ccco1)NCc1ccco1	?	i	9%	-5%	-17
CC(=O)c1cccc(NC(=O)c2ccc(N(C)S(=O)(=O)c3ccc(C)cc3)cc2)c1	1%	·	-10%	·	-29
COc1ccc2c(c1)cc(CNc1ccc(OC)c(OC)c1)c(=O)n2CC(=O)Nc1ccc(F)cc1	-11%	-5%	·	10%	0
Cc1ccc(CNC(=O)c2ccc3c(c2)nc2n3CCCC2)cc1	8%	-8%[7.34 µM]	·	-4%[7.34 µM]	-3
CC(C(=O)O)c1ccc2c(c1)Cc1cccnc1O2 (stereo not given)	-9%	·	·	·	·
CCN(CC)S(=O)(=O)c1cc(NC(=O)NCCCl)ccc1C	0%	-8%	7%	-12%	-12
O=C(NC1CCCC1)C(c1ccc(F)cc1)N(C(=O)c1csnn1)c1ccccc1 (stereo not given)	3%	2%	9%	-4%	-18
CCCCOc1ccc(Cc2c(COCC)[nH]c(=S)[nH]c2=O)cc1	1%	0%	0%	-6%	-7
CC(=O)Nc1ccc(NC(=O)C(C)OC(=O)C(C)SCC(=O)Nc2ccc(C)cc2)cc1 (stereo not given)	-5%	-3%	·	-17%	-34
COc1cccc(OCC(Cn2c(C)nc3ccccc32)OC(C)=O)c1 (stereo not given)	-6%	i	2%	-7%	-70*
CCOc1ccc(CCN2C(=S)N([C@@H](CC(C)C)CN3CCCC3CN3C(=S)NC[C@@H]3Cc3ccc(O)cc3)C[C@@H]2Cc2ccc(O)cc2)cc1 (stereo not given in full)	3%	?	·	10µM*	-84*
O=C(Nc1ccc(Cl)cc1)N1CCN(c2ccc3nnc(-c4ccccc4)n3n2)CC1	8%	10µM*	·	?	-81*
O=C1[C@H]2CCCC[C@H]2C(=O)N1CCCCN1CCN(c2nsc3ccccc23)CC1	6%	?	·	-19%	-61*
COC(=O)c1cccc2c1-c1ccccc1/C2=N/O	0%	·	6%	?	?
CC(OC(=O)CCc1ccccc1)C(=O)Nc1ncc(Cl)cc1Cl (stereo not given)	-9%	·	-1%	·	25
CN(C)C(=O)CN1CCN(C(=O)CCl)CC1	8%	·	-1%	·	-20
SMILES	TbPYK inhibitor	VACV mCherry inh	LmPK inh	VACV Venus inh	HCMV antiviral
COc1ccccc1C(CNC(=O)CNC(=O)c1ccc(Cl)c(Cl)c1)N1CCCC1 (stereo not given)	3%	i	·	-5%	1
O=C(NCCc1cccs1)c1ccc(Cn2c(SCc3ccccc3)nc3cccnc32)cc1	1%	i	·	-9%	16
CCN(CC)c1ccc2c(cc1=O)[C@@H](NC)CCc1cc(OC)c(OC)c(OC)c1-2	-13%	?	-1%	-17%	-92*
CCNC(=O)c1ccc(N(C)S(=O)(=O)c2cccs2)cc1	-18%	-13%	6%	-2%	-37
Cc1csc(SCC(=O)Nc2ccc(CC#N)cc2)n1	3%	?	·	0%	18
CCc1ccc(/C=C2\SC(=S)N(CCCC(=O)Nc3nccs3)C2=O)cc1	8%	i	1%	-7%	-93*
CC(=O)c1ccc(-n2c(SCC(=O)c3c[nH]c4ccccc34)nc3ccccc3c2=O)cc1	-1%	-7%	4%	-24%	-88*
COc1ccc(NC(=S)N(Cc2ccccn2)Cc2ccccc2Cl)cc1	-4%	0%	-1%	2%	4
O=C1CSC(=S)N1Cc1cccnc1	-1%	·	0%	213%	-98*
COc1ccccc1N1CCN(CCCCN2C(=O)c3ccccc3C2=O)CC1	3%	-17%	·	-9%	-102*
O=C(N/N=C/c1ccccc1C(=O)O)c1ccc(COc2cccc3cccnc23)cc1	-3%	-2%	0%	0%	-7
COCCn1c(=O)[nH]c2cc(C(=O)Nc3ccc(OC)cc3)ccc2c1=O	6%	5%	·	-2%	4
Fc1ccccc1/C=C/c1ccc2ccccc2n1	?	-4%	13µM*	-19%	-10
C#CCN(C[C@H]1[C@H](OC(=O)Nc2cccs2)[C@H](OC(=O)Nc2cccs2)CN(C(=O)OC(C)C)N1C(=O)OC(C)C)S(=O)(=O)c1ccc(C)cc1	·	·	·	·	-79*
COc1ccc(OC)c(NC(=O)C2CCN(c3cc(-c4ccccc4)nc4ncnn34)CC2)c1	0%	·	3%	·	?
C=CCn1c(C(c2ccccc2)c2ccccc2)n[nH]c1=S	?	-12%	-30%	-4%	22
Cc1[nH]cnc1C(=O)N/N=C/c1ccc([N+](=O)[O-])s1	-13%	-23%	-4%	?	-90*
CCC(=O)c1ccc(OCC(=O)OCC(=O)N2CCc3ccccc32)cc1	1%	i	·	-3%	7
COc1cccc(N2CCN(c3nc(C)c(C)c(=O)[nH]3)CC2)c1	8%	i	-4%	-15%	3
Cc1ccc(CNCc2c(C(=O)O)n(Cc3ccc(C)cc3)c3cc(C)ccc23)cc1	-3%	11µM*	·	?	-107*
O=[N+]([O-])c1ccc(O)c(-c2nc(-c3ccccc3)c(-c3cccs3)[nH]2)c1	5%	·	-1%	·	-103*
COc1ccc(N2CC(O)=C(c3nc(C)cs3)C2=N)cc1	1%	-13%	9%	-12%	30
CC(=O)c1cn(Cc2ccccc2C#N)c2ccccc12	-3%	i	10%	-6%	-65*
CCOc1cc(C2CC(=O)Nc3nc(SCc4ccccc4)[nH]c(=O)c32)ccc1O (stereo not given)	0%	-21%	·	-10%	19
CCn1c(-c2cccn(Cc3ccc(Cl)cc3Cl)c2=O)n[nH]c1=S	5.6µM*	-4%	11%	-6%	-15
CCOC(=O)N1CCN(S(=O)(=O)c2ccc(C)c([N+](=O)[O-])c2)CC1	2%	-3%	1%	1%	-62*
Oc1ccc(N=Nc2n[nH]c(-c3ccc(Br)cc3)n2)cc1	-4%	?	-4%	?	-88*
